Several values for one entry are separate records, joined by “and”; a condition that tells them apart may be missing. Equal values may be shown once. Results filed as inconclusive are left out. Entries that show only a call come without a potency. A structure can be active in one record and inactive in another. Activity calls are given as the source filed them. The call rests on the fitted dose curve; in most records, active means well fitted inhibition curve with a large enough effect; inconclusive means small, poorly fitted or top-dose-only effect; inactive means flat fitted curve, though single readings scatter.
Tests used:
HaCat = assay: Cytotoxic Profiling of Annotated Libraries Using Quantitative High-Throughput Screening (AID 1296008); conditions: Five cell lines viability, CellTiter-Glo ATP luminescence, 48-72 h; max response: stronger effect = lower value
Method in brief: (§1)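 Cells exposed to compounds for 48 or 72 hr at 37 degrees Celsius. Viability read as ATP-coupled luminescence with CellTiter-Glo after 10 min at room temperature.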

KB-3-1 = assay: as above; conditions: Five cell lines viability, CellTiter-Glo ATP luminescence, 48-72 h; max response: stronger effect = lower value
Method in brief: as §1

NIH3T3 = assay: as above; conditions: Five cell lines viability, CellTiter-Glo ATP luminescence, 48-72 h; max response: stronger effect = lower value
Method in brief: as §1

MCC-13 = assay: qHTS assay to identify novel small-molecules to repurpose for Merkel cell carcinoma treatment (AID 1296009); conditions: MCC and control cell lines, CellTiter-Glo viability, 72 h; series mostly up to 46 µM
Method in brief: (§2)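 Cells were treated for 72 hr at 37 degree celsius with compounds in 8- or 11-point dose response. Viability was read by CellTiter-Glo luminescence, normalized to no-cell (cytotoxicity) and DMSO controls.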

MCC-26 = assay: as above; conditions: MCC and control cell lines, CellTiter-Glo viability, 72 h; series mostly up to 46 µM
Method in brief: as §2

MKL-1 = assay: as above; conditions: MCC and control cell lines, CellTiter-Glo viability, 72 h; series mostly up to 46 µM
Method in brief: as §2

MKL-2 = assay: as above; conditions: MCC and control cell lines, CellTiter-Glo viability, 72 h; series mostly up to 46 µM
Method in brief: as §2

HEK293T = assay: as above; conditions: MCC and control cell lines, CellTiter-Glo viability, 72 h; at 44.8 µM (top of the series)
Method in brief: as §2
Further: nearly all actives have a fitted effect of over 60% in size.
Potency means the concentration at half of the fitted maximal effect.

Compound | max response (HaCat) | max response (KB-3-1) | Potency (NIH3T3) | Potency (MCC-13) | Potency (MCC-26) | Potency (MKL-1) | Potency (MKL-2) | max response (NIH3T3) | Potency (HaCat) | Potency (KB-3-1) | outcome (HEK293T) | outcome (KB-3-1)
c1ccc(-c2nn3c(c2-c2ccnc4cc(OCCN5CCOCC5)ccc24)CCC3)nc1 | -14.5% (inactive) | 6.43% (inactive) | 5.26 µM (active) | inactive | inactive | inactive | inactive |  |  |  |  | 
CN(C)c1ccc(C2Nc3ccc4ccccc4c3C3=C2C(=O)CC(C)(C)C3)cc1Br (stereo not given) | -24.3% (inactive) and -7.34% (inactive) | 1.11% (inactive) and -17.2% (inactive) |  | inactive | inactive | inactive | inactive | -6.99% (inactive) and -2.22% (inactive) |  |  |  | 
CS(=O)(=O)c1cccc(CNc2nc(Nc3ccc4c(c3)CCC(=O)N4)ncc2C(F)(F)F)c1 |  |  | 8.2 µM (active) | inactive | inactive |  | inactive |  | 14.6 µM (active) | 18.7 µM (active) |  | 
COc1ccc(CC2=NN3C([C@@H](CCc4ccccc4)[C@@H](C)O)=NC(C)C3C(=O)N2)cc1OC (stereo not given in full) | -7.5% (inactive) | 9.1% (inactive) |  | inactive | inactive | inactive | inactive | 0.654% (inactive) |  |  |  | 
Cc1c(CCOc2ccc(C(=O)O)cc2)c2cc(Cl)ccc2n1C(c1ccccc1)c1ccccc1 | 0.869% (inactive) | -12.2% (inactive) |  | inactive | inactive | inactive | inactive | -32.3% (inactive) |  |  |  | 
O=C(c1cc(Cc2n[nH]c(=O)c3ccccc23)ccc1F)N1CCN(C(=O)C2CC2)CC1 | -1.1% (inactive) | -21.2% (inactive) and -8.64% (inactive) |  | inactive | inactive | inactive |  | -27.5% (inactive) and -49.1% (inactive) |  |  |  | 
C[C@]1(c2nc3c(C(N)=O)cccc3[nH]2)CCCN1 | -38.2% (inactive) | -0.184% (inactive) |  | inactive | inactive | inactive | inactive | -22% (inactive) |  |  |  | 
CCCn1c(=O)c2[nH]c(C34CC5CC3C[C@@H](C5)C4)nc2n(CCC)c1=O | 4.8% (inactive) | 5.05% (inactive) |  | inactive | inactive | inactive | inactive | -0.656% (inactive) |  |  |  | 
N#Cc1ccc(C(c2ccc(C#N)cc2)n2cncn2)cc1 | 2.76% (inactive) | -0.837% (inactive) and -6.35% (inactive) |  | inactive | inactive |  | inactive | 2.6% (inactive) |  |  |  | 
CC1(C)Cc2c(-c3ccccc3)c(-c3ccc(Cl)cc3)c(CC(=O)O)n2C1 | -5.26% (inactive) and -28.4% (inactive) | -7.08% (inactive) |  | inactive | inactive | inactive | inactive | -5.92% (inactive) |  |  |  | 
Cn1cnc([N+](=O)[O-])c1Sc1ncnc2nc[nH]c12 |  |  | 3.82 µM (active) and 7.5 µM (active) and 5.9 µM (active) | 4.28 µM (active) and 6.68 µM (active) | inactive | 10.8 µM (active) and inactive | 12.1 µM (active) |  | 2.7 µM (active) and 15 µM (active) and 11.8 µM (active) | 2.96 µM (active) |  | 
OCCn1cc(-c2cnc3nnn(Cc4ccc5ncccc5c4)c3n2)cn1 | -20.1% (inactive) | 1.4% (inactive) and -22% (inactive) |  | inactive | inactive | inactive | inactive | -29.5% (inactive) |  |  |  | 
O=C(NOC[C@H](O)CO)c1ccc(F)c(F)c1Nc1ccc(I)cc1F |  | 4.78% (inactive) and 5.99% (inactive) | 6.51 µM (active) |  | inactive |  |  |  | 8.33 µM (active) and 23.1 nM (active) |  | inactive | 
CCCS(=O)(=O)Nc1ccc(F)c(C(=O)c2c[nH]c3ncc(Cl)cc23)c1F | -1.82% (inactive) | -9.42% (inactive) and -0.0181% (inactive) |  | inactive | inactive | inactive | inactive | -18.6% (inactive) |  |  |  | 
Cc1c(CN2CCN(C(=O)C(C)C)CC2)sc2c(N3CCOCC3)nc(-c3cnc(N)nc3)nc12 |  |  | 0.469 µM (active) |  | 0.662 µM (active) |  |  |  | 1.05 µM (active) | 0.148 µM (active) |  | 
CS(=O)(=O)c1ccc(C(=O)Nc2ccc(Cl)c(-c3ccccn3)c2)c(Cl)c1 | -0.0394% (inactive) | 9.49% (inactive) and -9.43% (inactive) |  | inactive | inactive | inactive | inactive | -17.3% (inactive) and -11.2% (inactive) |  |  |  | 
CO[C@@H]1[C@H](N(C)C(=O)c2ccccc2)C[C@H]2O[C@]1(C)n1c3ccccc3c3c4c(c5c6ccccc6n2c5c31)C(=O)NC4 |  |  | 1.66 µM (active) | 2.96 µM (active) | 4.69 µM (active) |  |  |  | 3.72 µM (active) | 3.32 µM (active) |  | 
CCOC(=O)C1=C[C@]2(CC)CCCN3CCc4c(n1c1ccccc41)[C@@H]32 | -26.7% (inactive) and -18% (inactive) | 2.59% (inactive) and -10.9% (inactive) |  | inactive | inactive | inactive |  | -12.6% (inactive) |  |  |  | 
CCOC(=O)N1CCC(=C2c3ccc(Cl)cc3CCc3cccnc32)CC1 | -16.9% (inactive) and -8.21% (inactive) |  |  | inactive | inactive | inactive | inactive | -21% (inactive) and -12% (inactive) |  |  |  | inactive
O=C(C1CC1)N1CC[C@@H](Cn2c(-c3ccc(-c4ccc5occc5c4)cc3)nc3cnccc32)C1 | -11.7% (inactive) | 3.71% (inactive) |  | inactive | inactive | inactive | inactive | 1.4% (inactive) |  |  |  | 
COc1cc(Nc2ncc3c(n2)-c2ccc(Cl)cc2C(c2c(F)cccc2OC)=NC3)ccc1C(=O)O |  |  | 7.43 µM (active) |  | inactive |  | inactive |  | 16.4 µM (active) and 833 nM (active) | 2.09 µM (active) |  | 
O=C(O)[C@@H](c1ccc(OCc2ccc3ccccc3n2)cc1)C1CCCC1 | -16.3% (inactive) | -4.52% (inactive) |  | inactive | inactive | inactive | inactive | -0.267% (inactive) |  |  |  | 
NNCCc1ccccc1 | -0.0842% (inactive) and -11.1% (inactive) | -10.1% (inactive) and -6.14% (inactive) |  | inactive | inactive | inactive | inactive | 1.01% (inactive) |  |  |  | 
CC(C)OC(=O)C1=CN(C(=O)c2ccc(F)c(F)c2)CC(C)(C)c2c1[nH]c1ccccc21 | -4.65% (inactive) | -6.75% (inactive) and 0.0694% (inactive) |  | inactive | inactive | inactive | inactive | 3.45% (inactive) and -0.558% (inactive) |  |  |  | 
